From ChEMBL document CHEMBL1961873, “Compounds: GSK PKIS; Assays: Nanosyn kinase panel” (2012) come the findings set out here.

Experiment [1] deals with Death-associated protein kinase 1 (Homo sapiens) (UniProt P53355). The following applies: at 1 µM.
The target of experiment [2] is T1, Serine/threonine-protein kinase DCLK2 (Homo sapiens) (UniProt Q8N568).
T1 sequence (whole entry): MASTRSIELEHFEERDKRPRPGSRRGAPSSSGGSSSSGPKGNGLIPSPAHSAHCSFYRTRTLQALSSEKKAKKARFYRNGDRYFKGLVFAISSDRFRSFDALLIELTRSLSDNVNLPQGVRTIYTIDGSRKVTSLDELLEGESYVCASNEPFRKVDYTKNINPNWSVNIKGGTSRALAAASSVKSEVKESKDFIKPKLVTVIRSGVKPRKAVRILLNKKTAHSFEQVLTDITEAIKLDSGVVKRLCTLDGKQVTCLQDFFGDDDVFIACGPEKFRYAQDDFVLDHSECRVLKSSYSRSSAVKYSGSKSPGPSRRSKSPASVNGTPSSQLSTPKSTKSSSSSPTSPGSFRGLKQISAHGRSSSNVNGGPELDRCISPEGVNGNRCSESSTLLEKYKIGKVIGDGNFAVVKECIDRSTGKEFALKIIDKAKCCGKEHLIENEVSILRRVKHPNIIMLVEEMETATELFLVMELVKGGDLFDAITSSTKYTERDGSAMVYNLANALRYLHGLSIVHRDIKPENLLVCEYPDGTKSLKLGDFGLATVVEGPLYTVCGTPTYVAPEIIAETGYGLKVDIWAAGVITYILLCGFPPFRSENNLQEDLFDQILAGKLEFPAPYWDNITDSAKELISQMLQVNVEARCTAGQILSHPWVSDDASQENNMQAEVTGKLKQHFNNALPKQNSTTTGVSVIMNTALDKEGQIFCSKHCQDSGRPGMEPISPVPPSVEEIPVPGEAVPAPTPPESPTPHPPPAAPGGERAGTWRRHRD
The note with it: at 0.1 µM.

For experiment [3], the target named is T1, Serine/threonine-protein kinase DCLK2 (Homo sapiens). The following applies: at 1 µM.
For experiment [4], the target named is MAP kinase-activated protein kinase 2 (Homo sapiens) (UniProt P49137). The note with it: at 0.1 µM.
MAP kinase-activated protein kinase 2 (Homo sapiens), sequence (P49137 whole entry, looked up): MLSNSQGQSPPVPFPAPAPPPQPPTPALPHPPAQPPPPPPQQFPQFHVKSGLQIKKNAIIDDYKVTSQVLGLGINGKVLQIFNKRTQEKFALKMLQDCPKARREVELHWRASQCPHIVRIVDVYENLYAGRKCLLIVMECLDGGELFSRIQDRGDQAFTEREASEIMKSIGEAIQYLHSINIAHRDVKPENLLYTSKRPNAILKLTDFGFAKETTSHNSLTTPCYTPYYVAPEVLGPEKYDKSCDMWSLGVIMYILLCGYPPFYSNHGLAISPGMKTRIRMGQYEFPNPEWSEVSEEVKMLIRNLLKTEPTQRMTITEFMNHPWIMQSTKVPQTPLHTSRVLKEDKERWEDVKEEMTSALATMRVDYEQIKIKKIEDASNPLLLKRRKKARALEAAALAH
Experiment [5] shares this target. The note with it: at 1 µM.
Experiment [6] deals with MAP kinase-activated protein kinase 3 (Homo sapiens) (UniProt Q16644). The following applies: at 0.1 µM.
MAP kinase-activated protein kinase 3 (Homo sapiens), sequence (Q16644 whole entry, looked up): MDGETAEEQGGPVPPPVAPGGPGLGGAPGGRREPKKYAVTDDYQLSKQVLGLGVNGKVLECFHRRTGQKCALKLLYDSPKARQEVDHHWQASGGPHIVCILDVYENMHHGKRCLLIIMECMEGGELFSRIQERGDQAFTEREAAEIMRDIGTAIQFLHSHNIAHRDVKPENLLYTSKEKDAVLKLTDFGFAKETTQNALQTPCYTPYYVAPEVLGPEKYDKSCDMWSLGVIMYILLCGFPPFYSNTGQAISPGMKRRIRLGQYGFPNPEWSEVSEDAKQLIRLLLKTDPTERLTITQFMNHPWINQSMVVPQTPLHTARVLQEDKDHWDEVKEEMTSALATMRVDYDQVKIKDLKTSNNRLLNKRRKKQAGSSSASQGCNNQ
Experiment [7] has the same target. The following applies: at 1 µM.
Experiment [8] concerns the target Serine/threonine-protein kinase MARK1 (Homo sapiens) (UniProt Q9P0L2). The note with it: at 0.1 µM.
Experiment [9] has the same target. The note with it: at 1 µM.
Experiment [10] deals with MAP/microtubule affinity-regulating kinase 3 (Homo sapiens) (UniProt P27448). The following applies: at 0.1 µM.
MAP/microtubule affinity-regulating kinase 3 (Homo sapiens), sequence (P27448 whole entry, looked up): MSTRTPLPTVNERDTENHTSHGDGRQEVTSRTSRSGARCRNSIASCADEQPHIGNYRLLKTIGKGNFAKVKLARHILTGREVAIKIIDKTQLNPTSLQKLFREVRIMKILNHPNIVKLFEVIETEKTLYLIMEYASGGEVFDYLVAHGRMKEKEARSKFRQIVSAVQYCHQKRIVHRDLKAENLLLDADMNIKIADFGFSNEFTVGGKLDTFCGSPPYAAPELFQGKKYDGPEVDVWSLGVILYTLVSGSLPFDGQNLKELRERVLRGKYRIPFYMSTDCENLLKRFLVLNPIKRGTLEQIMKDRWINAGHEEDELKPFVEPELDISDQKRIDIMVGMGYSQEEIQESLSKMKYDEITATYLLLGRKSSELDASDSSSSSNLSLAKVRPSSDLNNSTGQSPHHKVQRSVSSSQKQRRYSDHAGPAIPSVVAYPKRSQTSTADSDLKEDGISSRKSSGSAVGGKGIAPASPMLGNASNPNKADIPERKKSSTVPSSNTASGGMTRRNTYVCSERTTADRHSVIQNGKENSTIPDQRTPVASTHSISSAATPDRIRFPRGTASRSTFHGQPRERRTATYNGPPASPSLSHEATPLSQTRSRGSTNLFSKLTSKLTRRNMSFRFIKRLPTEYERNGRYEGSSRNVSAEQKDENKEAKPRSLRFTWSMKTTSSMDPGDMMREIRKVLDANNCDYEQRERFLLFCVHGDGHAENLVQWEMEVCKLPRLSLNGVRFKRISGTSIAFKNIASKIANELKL
Experiment [11] shares this target. The following applies: at 1 µM.
For experiment [12], the target named is T2, MAP/microtubule affinity-regulating kinase 4 (Homo sapiens) (UniProt Q96L34).
T2 sequence (whole entry): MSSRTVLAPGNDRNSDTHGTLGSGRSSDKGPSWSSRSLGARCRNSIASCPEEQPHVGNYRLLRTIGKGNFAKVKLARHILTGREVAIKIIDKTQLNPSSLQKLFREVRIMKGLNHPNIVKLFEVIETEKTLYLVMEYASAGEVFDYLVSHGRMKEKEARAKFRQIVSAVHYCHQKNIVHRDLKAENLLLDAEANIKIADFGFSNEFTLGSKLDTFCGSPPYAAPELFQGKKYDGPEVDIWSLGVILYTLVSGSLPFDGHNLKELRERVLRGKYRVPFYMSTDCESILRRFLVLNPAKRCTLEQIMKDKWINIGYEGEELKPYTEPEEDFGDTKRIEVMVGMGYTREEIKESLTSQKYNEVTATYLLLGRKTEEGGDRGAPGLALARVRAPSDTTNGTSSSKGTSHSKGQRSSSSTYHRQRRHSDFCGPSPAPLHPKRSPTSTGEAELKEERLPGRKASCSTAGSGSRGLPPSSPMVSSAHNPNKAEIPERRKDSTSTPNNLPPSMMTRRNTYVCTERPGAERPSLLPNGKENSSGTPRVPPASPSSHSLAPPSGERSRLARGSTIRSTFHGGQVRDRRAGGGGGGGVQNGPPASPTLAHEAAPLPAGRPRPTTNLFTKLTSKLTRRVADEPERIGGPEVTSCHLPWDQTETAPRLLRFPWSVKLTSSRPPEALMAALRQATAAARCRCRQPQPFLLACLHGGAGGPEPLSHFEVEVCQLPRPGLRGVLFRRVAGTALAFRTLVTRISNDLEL
The note with it: at 0.1 µM.

Experiment [13] deals with T2, MAP/microtubule affinity-regulating kinase 4 (Homo sapiens). The note with it: at 1 µM.
The target of experiment [14] is Maternal embryonic leucine zipper kinase (Homo sapiens) (UniProt Q14680). The following applies: at 0.1 µM.
Maternal embryonic leucine zipper kinase (Homo sapiens), sequence (Q14680 whole entry, looked up): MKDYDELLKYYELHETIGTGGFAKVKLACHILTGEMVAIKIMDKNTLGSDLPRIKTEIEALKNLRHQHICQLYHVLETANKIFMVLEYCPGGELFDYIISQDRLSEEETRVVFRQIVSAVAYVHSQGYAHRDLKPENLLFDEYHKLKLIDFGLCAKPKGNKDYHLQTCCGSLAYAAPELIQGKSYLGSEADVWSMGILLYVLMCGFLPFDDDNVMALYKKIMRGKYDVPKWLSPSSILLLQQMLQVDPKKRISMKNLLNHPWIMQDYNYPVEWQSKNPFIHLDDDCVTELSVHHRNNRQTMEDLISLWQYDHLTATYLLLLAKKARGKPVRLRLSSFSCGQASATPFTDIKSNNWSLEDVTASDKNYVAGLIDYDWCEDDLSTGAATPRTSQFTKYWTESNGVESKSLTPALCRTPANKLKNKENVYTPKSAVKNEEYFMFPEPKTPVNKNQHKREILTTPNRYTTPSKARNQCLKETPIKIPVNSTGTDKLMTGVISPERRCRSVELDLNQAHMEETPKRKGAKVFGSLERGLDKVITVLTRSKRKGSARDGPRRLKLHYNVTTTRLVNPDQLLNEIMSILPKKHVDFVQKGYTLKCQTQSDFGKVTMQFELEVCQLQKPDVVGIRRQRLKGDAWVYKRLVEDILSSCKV
The target is the same in experiment [15]. The note with it: at 1 µM.
Experiment [16] has as its target MAP kinase-interacting serine/threonine-protein kinase 1 (Homo sapiens) (UniProt Q9BUB5). The following applies: at 0.1 µM.
Experiment [17] shares this target. The note with it: at 1 µM.
The target in experiment [18] is MAP kinase-interacting serine/threonine-protein kinase 2 (Homo sapiens) (UniProt Q9HBH9). The following applies: at 0.1 µM.
MAP kinase-interacting serine/threonine-protein kinase 2 (Homo sapiens), sequence (Q9HBH9 whole entry, looked up): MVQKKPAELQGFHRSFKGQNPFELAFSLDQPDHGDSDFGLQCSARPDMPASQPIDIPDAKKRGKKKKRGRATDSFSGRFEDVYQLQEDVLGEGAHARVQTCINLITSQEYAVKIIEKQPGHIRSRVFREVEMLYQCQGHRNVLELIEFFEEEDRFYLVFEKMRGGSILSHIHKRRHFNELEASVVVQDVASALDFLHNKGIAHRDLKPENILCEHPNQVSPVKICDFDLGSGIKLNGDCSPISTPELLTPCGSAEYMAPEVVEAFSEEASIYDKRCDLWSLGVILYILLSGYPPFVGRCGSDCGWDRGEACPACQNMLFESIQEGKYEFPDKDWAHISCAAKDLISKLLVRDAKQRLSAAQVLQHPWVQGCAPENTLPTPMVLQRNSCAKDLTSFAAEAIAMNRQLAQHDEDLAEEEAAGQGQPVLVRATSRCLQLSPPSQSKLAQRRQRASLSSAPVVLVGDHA
Experiment [19] shares this target. The note with it: at 1 µM.
Experiment [20] concerns the target Serine/threonine-protein kinase MARK2 (Homo sapiens) (UniProt Q7KZI7). The note with it: at 0.1 µM.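 Also: mean percent inhibition of PAR-1Balpha kinase activity, reported from the GSK PKIS screen.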

Serine/threonine-protein kinase MARK1 (Homo sapiens), sequence (Q9P0L2 whole entry, looked up): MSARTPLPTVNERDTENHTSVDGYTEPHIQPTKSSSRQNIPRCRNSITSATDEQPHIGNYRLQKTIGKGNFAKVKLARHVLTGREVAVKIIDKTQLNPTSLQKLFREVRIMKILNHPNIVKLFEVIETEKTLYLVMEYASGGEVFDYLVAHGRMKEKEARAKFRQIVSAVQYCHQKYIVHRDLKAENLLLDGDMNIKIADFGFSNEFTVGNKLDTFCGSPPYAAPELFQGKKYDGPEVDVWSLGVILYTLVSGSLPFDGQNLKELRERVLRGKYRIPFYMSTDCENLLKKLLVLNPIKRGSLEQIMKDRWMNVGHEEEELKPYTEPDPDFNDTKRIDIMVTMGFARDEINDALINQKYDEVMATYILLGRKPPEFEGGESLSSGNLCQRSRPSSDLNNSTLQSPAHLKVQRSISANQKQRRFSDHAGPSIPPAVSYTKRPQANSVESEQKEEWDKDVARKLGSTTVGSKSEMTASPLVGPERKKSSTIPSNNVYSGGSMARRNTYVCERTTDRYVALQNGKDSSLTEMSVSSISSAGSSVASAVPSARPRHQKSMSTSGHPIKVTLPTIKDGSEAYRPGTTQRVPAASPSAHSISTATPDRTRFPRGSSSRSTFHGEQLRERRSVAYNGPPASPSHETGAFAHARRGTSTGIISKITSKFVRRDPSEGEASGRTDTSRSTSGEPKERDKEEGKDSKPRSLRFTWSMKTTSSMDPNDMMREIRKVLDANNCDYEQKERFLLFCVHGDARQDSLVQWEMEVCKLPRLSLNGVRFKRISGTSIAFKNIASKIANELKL
MAP kinase-interacting serine/threonine-protein kinase 1 (Homo sapiens), sequence (Q9BUB5 whole entry, looked up): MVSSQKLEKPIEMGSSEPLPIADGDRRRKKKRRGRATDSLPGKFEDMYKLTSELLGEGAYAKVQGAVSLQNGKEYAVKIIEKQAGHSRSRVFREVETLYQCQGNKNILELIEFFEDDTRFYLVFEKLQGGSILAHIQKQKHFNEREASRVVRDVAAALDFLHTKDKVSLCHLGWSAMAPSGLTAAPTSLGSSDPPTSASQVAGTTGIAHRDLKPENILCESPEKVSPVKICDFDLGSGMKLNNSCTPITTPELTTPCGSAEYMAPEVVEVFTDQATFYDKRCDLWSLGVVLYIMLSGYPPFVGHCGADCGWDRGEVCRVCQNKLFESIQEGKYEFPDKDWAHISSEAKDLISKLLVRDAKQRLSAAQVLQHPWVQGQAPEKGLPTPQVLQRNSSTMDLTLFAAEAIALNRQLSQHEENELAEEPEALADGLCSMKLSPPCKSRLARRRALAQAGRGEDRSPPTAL
Serine/threonine-protein kinase MARK2 (Homo sapiens), sequence (Q7KZI7 whole entry): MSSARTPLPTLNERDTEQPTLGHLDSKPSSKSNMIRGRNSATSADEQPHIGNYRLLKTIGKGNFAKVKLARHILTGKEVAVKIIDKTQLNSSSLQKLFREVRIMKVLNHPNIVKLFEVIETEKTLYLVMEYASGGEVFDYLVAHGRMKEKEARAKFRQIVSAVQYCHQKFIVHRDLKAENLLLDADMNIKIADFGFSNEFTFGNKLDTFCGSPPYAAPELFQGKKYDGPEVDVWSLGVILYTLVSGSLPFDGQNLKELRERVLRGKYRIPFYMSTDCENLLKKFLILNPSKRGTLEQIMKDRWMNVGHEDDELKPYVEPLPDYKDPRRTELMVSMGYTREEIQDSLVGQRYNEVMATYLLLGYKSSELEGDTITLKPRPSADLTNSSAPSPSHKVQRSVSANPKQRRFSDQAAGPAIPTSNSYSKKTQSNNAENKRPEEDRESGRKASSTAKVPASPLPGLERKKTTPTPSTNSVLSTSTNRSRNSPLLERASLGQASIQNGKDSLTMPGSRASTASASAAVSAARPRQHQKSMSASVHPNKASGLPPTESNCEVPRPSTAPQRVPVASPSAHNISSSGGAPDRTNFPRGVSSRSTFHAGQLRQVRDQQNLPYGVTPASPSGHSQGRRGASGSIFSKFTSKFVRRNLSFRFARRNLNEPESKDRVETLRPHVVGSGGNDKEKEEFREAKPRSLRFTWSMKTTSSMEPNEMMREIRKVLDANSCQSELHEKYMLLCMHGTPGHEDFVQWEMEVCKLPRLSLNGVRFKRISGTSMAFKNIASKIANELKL

As for `C/C(Nc1ccc(S(N)(=O)=O)cc1)=C1/C(=O)Nc2ccccc21`, the inhibition in experiment [1] was 1.66%; in [2], 4.83%; in experiment [3], 2.32%; in experiment [4], -0.92%; in experiment [5] it was -0.57%; in experiment [6], -0.79%. In addition, the inhibition in [7] is -0.11%; in [8], 4.3%; in experiment [9], 32.8%; in [10], 2.37%; in [11], 19.8%; in experiment [12], 4.34%. The inhibition in experiment [13] was 28.2%; in experiment [14], 2.57%; in [15] it was 41.9%; in [16], -1.24%; in experiment [17] it was 3.04%; in experiment [18] it was -1.74%. For the same molecule, the inhibition is 3.41% in experiment [19] and 2.01% in [20].

Regarding `CN1CCN(CCCNc2nc3ccc(Oc4ccc(NC(=O)Nc5cc(C(F)(F)F)ccc5F)cc4)cc3[nH]2)CC1`, the inhibition in experiment [1] was -0.71%; in [2], -6.99%; in experiment [3] it was -0.8%; in experiment [4] it was -0.45%; in experiment [5], -0.49%; in experiment [6] it was 3.34%. Further, the inhibition in experiment [7] was 18.3%; in experiment [8] it was 0.78%; in experiment [9], 0.66%; in experiment [10], 5.08%; in experiment [11], 0.11%; in experiment [12] it was 1.5%. The inhibition was 2.34% in experiment [13]; 0.4% in experiment [14]; -0.26% in [15]; 2.77% in [16]; 15.5% in [17]; 0.67% in experiment [18]. In addition, the inhibition in experiment [19] was 9.51%; in experiment [20] it was -0.44%.

On to `CN(C)CCOc1ccc(-c2cc(-c3ccc4c(c3)CCC4=NO)c(-c3ccncc3)o2)cc1`, for which the inhibition in experiment [1] was -1.18%; in experiment [2] it was -2.52%; in [3] it was -1.37%; in [4], -1.35%; in [5] it was -1.61%; in [6], -1.27%. The inhibition in experiment [7] was -1.84%; in experiment [8], -2.08%; in experiment [9], 1.81%; in [10] it was -5.74%; in experiment [11], -0.6%; in [12] it was -0.26%. For the same molecule, the inhibition in experiment [13] was 0.68%; in [14] it was -1.71%; in experiment [15], -1.71%; in experiment [16] it was 1.14%; in experiment [17] it was 5.12%; in experiment [18], 0.16%. Besides, the inhibition in experiment [19] was 2.71%; in experiment [20], -1.72%.

For the molecule `O=C(Nc1n[nH]c2cc(-c3cc(F)ccc3F)ccc12)C1CC1`, the inhibition in [1] was -0.43%; in experiment [2], 1.87%; in experiment [3] it was 0.55%; in experiment [4], 1.65%; in experiment [5] it was 1.03%; in [6], 3.84%. The inhibition was 3.99% in experiment [7]; 2.47% in experiment [8]; 5.89% in experiment [9]; 2.76% in [10]; -0.14% in experiment [11]; 2.5% in [12]. Besides, the inhibition worked out at 5.44% in experiment [13]; 2.11% in [14]; 5.13% in experiment [15]; 3.39% in experiment [16]; 12.6% in experiment [17]; 1.25% in experiment [18]. Also, the values for the inhibition in [19] and in [20] were 2.16% and -1.51%, respectively.

Regarding `NC(=O)c1cc(-c2ccncc2)cc(-c2ccccc2)c1N`, the inhibition in [1] was -2.35%; in [2], 1.2%; in [3], 1.19%; in experiment [4], -0.48%; in experiment [5], -0.33%; in experiment [6], 1.32%. Further, the inhibition was -0.36% in [7]; 4.42% in experiment [8]; 8.02% in experiment [9]; 5.42% in [10]; 11.9% in experiment [11]; 2.69% in experiment [12]. Further, the inhibition was found to be 1.61% in [13]; 4.36% in experiment [14]; 7.85% in experiment [15]; 3.23% in [16]; 9.56% in experiment [17]; 2.09% in experiment [18]. Besides, the values for the inhibition in experiment [19] and in [20] were 6.55% and 2.08%, respectively.

`COc1cc(C)c(N(C)C(=O)CN(C)C)cc1Nc1nc(Nc2cccc(F)c2C(N)=O)c2cc[nH]c2n1`: the inhibition in [1] is 1.79%; in experiment [2] it was -2.4%; in experiment [3], -3.85%; in experiment [4], -0.22%; in experiment [5], 0.04%; in experiment [6], 1.56%. For the same molecule, the inhibition was 0.17% in experiment [7]; 0.72% in [8]; 1.97% in [9]; 3.34% in experiment [10]; 4.11% in experiment [11]; 1.12% in [12]. Besides, the inhibition in experiment [13] is 1.75%; in experiment [14], -1.34%; in [15] it was 5.45%; in [16], -0.51%; in experiment [17], 1.72%; in experiment [18] it was -1.19%. For the same molecule, the inhibition in experiment [19] was -0.74%; in experiment [20], 0.4%.
